In PubChem BioAssay AID588342 (National Center for Advancing Translational Sciences (NCATS), 2011):
In all, about 360,000 compounds went through this assay and about 25,000 (6.9%) were called active. Inconclusive results (about 9%) are left out. Calls come from the whole dose curve; as a rule, active = well fitted inhibition curve with a large enough effect; inconclusive = small, poorly fitted or top-dose-only effect; inactive = flat fitted curve, though single readings scatter. Shown is part of a subset that was picked to be rich in actives.

Biological target: Luciferin 4-monooxygenase (Photinus pyralis) (UniProt P08659)
Assay: qHTS profiling assay for firefly luciferase inhibitor/activator using purifed enzyme and Km concentrations of substrates (counterscreen for miR-21 project); note: nearly all actives have a fitted effect of over 55% in size;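 for activity change, negative = inhibition: plate controls were vehicle for no effect and reference inhibitor for full effect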
Settings: purified FLuc, luminescence inhibition; series mostly up to 57.5 µM; activity change, negative = inhibition: at the top concentration
Procedure, shortened: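 Purified P. pyralis luciferase, 10 nM final, with Km-level 10 uM D-luciferin and 10 uM ATP in 50 mM Tris acetate pH 7.5, 10 mM Mg acetate, 0.01% Tween-20, 0.05% BSA; 6-point qHTS titration about 60 µM downward; luminescence read.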
Potency is the fitted concentration of half-maximal effect.

Sequence of Luciferin 4-monooxygenase (Photinus pyralis) (P08659 whole entry, looked up): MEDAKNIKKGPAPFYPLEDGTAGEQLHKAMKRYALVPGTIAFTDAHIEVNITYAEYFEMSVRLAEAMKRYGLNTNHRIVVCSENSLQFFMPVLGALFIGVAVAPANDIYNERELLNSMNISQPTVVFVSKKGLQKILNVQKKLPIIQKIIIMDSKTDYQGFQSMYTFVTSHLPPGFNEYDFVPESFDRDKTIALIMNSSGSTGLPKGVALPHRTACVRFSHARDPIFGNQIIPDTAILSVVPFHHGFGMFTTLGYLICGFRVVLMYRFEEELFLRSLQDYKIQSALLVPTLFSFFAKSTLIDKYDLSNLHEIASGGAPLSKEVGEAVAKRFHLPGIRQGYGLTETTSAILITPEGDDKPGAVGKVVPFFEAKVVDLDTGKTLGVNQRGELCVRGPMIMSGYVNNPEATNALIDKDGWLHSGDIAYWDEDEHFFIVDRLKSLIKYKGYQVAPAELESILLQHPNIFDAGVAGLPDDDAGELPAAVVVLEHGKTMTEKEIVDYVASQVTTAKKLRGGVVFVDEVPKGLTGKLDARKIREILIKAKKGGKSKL

Structure (SMILES) | activity change, negative = inhibition | Potency
O=C(Cc1ccccc1)Nc1sc2c(c1C(=O)Nc1ccc(Br)cc1)CCC2 | -3.93% (inactive) | 
O=C(Cc1ccc(F)cc1)N/N=C/c1ccc2c(c1)OCO2 | -18.1% (inactive) | 
Cc1c(C(=O)Nc2cccc(Cl)c2)cn2c(nc3ccccc32)c1C#N | 0.605% (inactive) | 
CNC(=O)C(NC(=O)c1ccccc1)=C(C)C | -0.136% (inactive) | 
CCC(=O)c1ccc(OC(=O)/C=C/c2cc(OC)c(OC)c(OC)c2)cc1 | -18.9% (inactive) | 
CC1CCCC(NC(=O)c2cc(-c3ccncc3)nc3ccccc23)C1C (stereo not given) | 0.447% (inactive) | 
O=C(CC(NCc1cccnc1)C(=O)O)Nc1ccc(O)cc1 (stereo not given) | -1.49% (inactive) | 
Fc1ccc(-c2csc(-c3ccc(C4SCCS4)cc3)n2)cc1F |  | 10.7 µM (active)
O=S(=O)(NCCCCCCNS(=O)(=O)c1c(F)cccc1F)c1ccc2c(c1)OCCO2 | 4.33% (inactive) | 
COc1cc2ccccc2cc1C(=O)Nc1nc(C)c(C(C)=O)s1 |  | 4.78 µM (active)
CN(C)CCn1c(=S)[nH]c2ccc(Cl)cc2c1=O | -0.113% (inactive) | 
O=C(Nc1c(Cl)cccc1Cl)C1CCC1 | 2.13% (inactive) | 
CN(CC(=O)Nc1ccc(Cl)cc1)CC(=O)Nc1cccc2ccccc12 | 2.54% (inactive) | 
COc1cccc(NC(=O)c2csnn2)c1 | -19.5% (inactive) | 
O=C(CSc1ncnc2scc(-c3ccccc3)c12)NCc1ccc2c(c1)OCO2 | 1.67% (inactive) | 
Cc1ccccc1NC(=O)Cn1c(=O)n(CCCCC(=O)NCc2ccccc2Cl)c(=O)c2ccccc21 | -4.82% (inactive) | 
CCOC(=O)CN1C(=O)N[C@@H](c2ccc(Br)cc2)C(C(C)=O)=C1C | -0.544% (inactive) | 
O=C(COC(=O)CNC(=O)C1CCCCC1)NCc1ccccc1 | 0.92% (inactive) | 
CC1(C)O[C@@H]2[C@H](O1)[C@@H](CO)O[C@H]2n1c(N2CCCCC2)nc2c(N)ncnc21 | -1.84% (inactive) | 
CS/C(=C\C(=O)c1ccco1)Nc1ccccc1Cl |  | 3.79 µM (active)
COc1ccc(CN2C(=O)C(NC(=O)c3cccc(C)c3)(C(F)(F)F)N=C2c2ccccc2)cc1 (stereo not given) | -14% (inactive) | 
CCC(C)NC(=O)Cn1c(=O)n(-c2ccc(Cl)cc2)c(=O)c2c3c(sc21)CCCC3 (stereo not given) | 1.6% (inactive) | 

Structure (SMILES) | activity change, negative = inhibition | Potency
O=C(COc1ccccc1O)NC1CCCC1 | -1.18% (inactive) | 
Cc1cccc(S(=O)(=O)c2cn(Cc3ccccc3)c3cc(N4CCOCC4)c(F)cc3c2=O)c1 | -6.65% (inactive) | 
CN1CCN(C(CNC(=O)c2ccccc2F)c2ccc3c(c2)OCO3)CC1 (stereo not given) | -1.47% (inactive) | 
CNC(=O)COC(=O)c1cc(-c2ccc(OC)cc2)nc2ccccc12 |  | 5.36 µM (active)
CC(Sc1ncnc2c1cnn2-c1ccccc1)C(=O)Nc1ccc(N2CCOCC2)cc1 (stereo not given) | -13.5% (inactive) | 
CCOc1ccc(C(=O)CCC(=O)NC2=NCCS2)cc1 | -14% (inactive) | 
O=C(c1ccco1)N1CCN(C(=O)c2ccc(COc3ccc(F)cc3)o2)CC1 | -4.6% (inactive) | 
Cc1cc(NC(=O)COn2nnc3ccccc32)no1 | 4.3% (inactive) | 
O=C(Cn1cnc2c(cnn2-c2ccc(F)cc2)c1=O)NCCc1ccccc1 | 0.0901% (inactive) | 
Cc1cccc(-n2cnc(C(=O)Nc3cccnc3)c2)n1 |  | 10.7 µM (active)
CSCCNC(=O)c1ccc2nc(Cc3ccccc3F)oc2c1 |  | 19 µM (active)
Cc1noc(C)c1C(=O)Nc1ccccn1 | 20.3% (inactive) | 
O=C(N/N=C/c1ccco1)c1ccc(NC(=O)C2CC2)cc1 | -5.08% (inactive) | 
Cc1cccn2c(=O)c(C(=O)NC(C)c3ccccc3)cnc12 (stereo not given) | -2.31% (inactive) | 
Cc1cc2c(c(=O)n1Cc1ccccc1)C1O[C@](CCCCN3C(=O)c4ccccc4C3=O)(Cc3ccccc31)O2 | 4.34% [at 11.5 µM] (inactive) | 
CCc1c(C)sc(NC(=O)c2cccs2)c1C(N)=O |  | 6.75 µM (active)
CCOc1ccccc1/C=N/NC(=O)CNC(=O)COc1ccccc1 | -20% (inactive) | 
CCS(=O)(=O)C1=NSC2=NC(=O)/C(=C\c3ccc(OS(=O)(=O)c4ccccc4)cc3)C(=N)N21 | -9.36% (inactive) | 
CCCSc1nc2sc3c(c2c(=O)n1-c1cccc(Br)c1)CC(C)(C)OC3 | 0.901% (inactive) | 
COc1ccccc1C(=O)NCCC(=O)N(C)Cc1cccnc1 | -1.3% (inactive) | 
Cn1c(SCC(=O)Nc2ccc(Br)cc2F)nnc1-c1ccco1 | -15.5% (inactive) | 
CCN(C(=O)COC(=O)c1sccc1C)c1c(N)n(Cc2ccccc2)c(=O)[nH]c1=O | 0.789% (inactive) | 

Structure (SMILES) | activity change, negative = inhibition | Potency
COc1ccccc1Nc1cc(C(=O)NCCCN(C)C2CCCCC2)c2ccccc2n1 | -13.2% (inactive) | 
CCOC(=O)C1CCN(c2nc3c(S(=O)(=O)c4ccc(CC)cc4)nnn3c3ccc(Cl)cc23)CC1 | -1.37% (inactive) | 
Cc1ccn(CCC(=O)N2c3ccccc3CC2C)n1 (stereo not given) | 0.985% (inactive) | 
CS(=O)(=O)Nc1cccc(-c2cn3ccccc3n2)c1 |  | 23.9 µM (active)
Cc1ccc(-n2c(SCC(=O)c3ccccc3)nc3c([nH]c4ccccc43)c2=O)cc1 | -1.63% (inactive) | 
CCOc1ccccc1C(=O)Nc1ccc(S(=O)(=O)N2CCCCC2c2cccnc2)cc1 (stereo not given) | -8.52% (inactive) | 
CCOC(=O)C1CCN(c2ncnc3c2c(-c2ccccc2)cn3-c2cccc(C)c2)CC1 | 0.255% (inactive) | 
CC(C)CCN(C(=O)Nc1ccc(Cl)c(Cl)c1)C(C)c1cccs1 (stereo not given) | 2.6% (inactive) | 
Cc1ccc(Cl)cc1N1CCN(C(=O)c2cccn3c(=O)c4cc(Cl)ccc4nc23)CC1 | -2.45% (inactive) | 
CCCCCc1ccc(-c2ccc(OCC)cc2)nc1 |  | 10.7 µM (active)
N=C1C(c2nc3ccccc3s2)=C(O)CN1NC(=O)c1ccc([N+](=O)[O-])cc1 |  | 13.5 µM (active)
CCOC(=O)C1CCN(c2ncnc3c2c(-c2ccccc2)cn3-c2ccc(C)cc2)CC1 | -7.38% (inactive) | 
OCC1(Cc2ccccc2)CCN(Cc2cc3ccccc3o2)CC1 | 3.73% (inactive) | 
CCC(=O)N1CCc2cc(S(=O)(=O)NC(Cc3ccccc3)C(=O)NCc3ccccc3)ccc21 (stereo not given) | 5.1% (inactive) | 
CCc1ccc(Nc2nn3c(=O)c4cc5c(cc4nc3s2)OCO5)cc1 | -6.84% (inactive) | 
O=C(CCCN1C(=O)c2ccccc2C1=O)Oc1ccc(Cl)cc1 | -5.24% (inactive) | 
O=C(CC1Oc2ccc(Cl)cc2NC1=O)NCc1ccccc1 (stereo not given) | -6.6% (inactive) | 
COc1ccccc1C1CCN(C(=S)Nc2ccc(Br)cc2)CC1 | -5.06% (inactive) | 
N#CCC(=O)NC1CCC(CC2CCC(NC(=O)CC#N)CC2)CC1 (stereo not given) | 0.975% (inactive) | 
COc1ccc(/C=C2\N=C3CCCN3C2=O)cc1 |  | 15.1 µM (active)
CC(=O)N1CCCc2cc(S(=O)(=O)Nc3ccc(Cl)cc3F)ccc21 | -13.7% (inactive) | 
